Data: PubChem BioAssay (EPA / NIEHS)
Activity calls are given as the source filed them. The calls were made as follows: active = hit-call score of the fitted dose curve at least 0.9, where 1 is the maximum; inactive = score below 0.9.

Assays:
Details in all cases: mRNA level, 48 h; actives raise or lower the signal
[1] = read-out: ABC Transporter (ABCB1), ABCB1 (gene 5243); assay: LTEA_HepaRG_ABCB1: Life Technologies and Expression Analysis (LTEA) Assay for ABC Transporter (ABCB1) using HepaRG (AID 2283460)
Outline: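 HepaRG, 48 h exposure, 8-pt half-log series from 100 uM, 0.5% DMSO vehicle, duplicates. Readout: ABCB1 transcript by Fluidigm TaqMan qRT-PCR, housekeeping-normalized; bidirectional curve fit vs DMSO baseline.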

[2] = read-out: growth arrest and DNA damage 45 (GADD45B), GADD45B (gene 4616); assay: LTEA_HepaRG_GADD45B: Life Technologies and Expression Analysis (LTEA) Assay for growth arrest and DNA damage 45 (GADD45B) using HepaRG (AID 2283461)
Outline: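 Transcript level quantified by Fluidigm TaqMan qRT-PCR with three housekeeping genes for normalization, analyzed for up- or down-regulation against 0.5% DMSO. HepaRG cultures dosed 48 h at eight half-log concentrations up to 100 uM, duplicates.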

[3] = read-out: ABC Transporter (ABCC3), ABCC3 (gene 8714); assay: LTEA_HepaRG_ABCC3: Life Technologies and Expression Analysis (LTEA) Assay for ABC Transporter (ABCC3) using HepaRG (AID 2283462)
Outline: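 Transcript level by TaqMan qRT-PCR, normalised to three housekeeping genes, fitted in both directions relative to vehicle. Chemicals tested in duplicate at eight half-log concentrations up to 100 uM for 48 h on HepaRG cells (0.5% DMSO).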

[4] = read-out: ABC Transporter (ABCB11), ABCB11 (gene 8647); assay: LTEA_HepaRG_ABCB11: Life Technologies and Expression Analysis (LTEA) Assay for ABC Transporter (ABCB11) using HepaRG (AID 2283463)
Outline: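 HepaRG, 48 h exposure, 8-pt half-log CRC top 100 uM, 0.5% DMSO vehicle, duplicates. Readout: TaqMan qRT-PCR of ABCB11 mRNA, housekeeping-normalized (ACTB/GAPDH/POLR2A). Bidirectional fit vs DMSO baseline.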

[5] = read-out: ABC Transporter (ABCC2), ABCC2 (gene 1244); assay: LTEA_HepaRG_ABCC2: Life Technologies and Expression Analysis (LTEA) Assay for ABC Transporter (ABCC2) using HepaRG (AID 2283464)
Outline: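 Endpoint is ABCC2 transcript level from qRT-PCR, normalized to three housekeeping genes and fitted bidirectionally relative to DMSO. Human HepaRG cells received test chemical for 48 h at up to 100 uM (8 points, half-log steps, 0.5% DMSO), duplicate wells.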

[6] = read-out: Broad substrate specificity ATP-binding cassette transporter ABCG2 (Homo sapiens) (UniProt Q9UNQ0); assay: LTEA_HepaRG_ABCG2: Life Technologies and Expression Analysis (LTEA) Assay for ABC Transporter (ABCG2) using HepaRG (AID 2283465)
Outline: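 HepaRG, 48 h exposure, 8-pt half-log series from 100 uM, 0.5% DMSO vehicle, duplicates. Readout: ABCG2 transcript by qRT-PCR (Fluidigm array), housekeeping-normalized; bidirectional curve fit relative to DMSO baseline.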

[7] = read-out: ATP-citrate lyase (ACLY), ACLY (gene 47); assay: LTEA_HepaRG_ACLY: Life Technologies and Expression Analysis (LTEA) Assay for ATP-citrate lyase (ACLY) using HepaRG (AID 2283466)
Outline: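 qRT-PCR readout of ACLY transcript after 48 h chemical treatment of HepaRG cells; expression normalized to three housekeeping genes. Eight-point half-log series, highest 100 uM, 0.5% DMSO vehicle. Gain or loss fitted against DMSO baseline.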

[8] = read-out: Peroxisomal acyl-coenzyme A oxidase 1 (ACOX1) gene, ACOX1 (gene 51); assay: LTEA_HepaRG_ACOX1: Life Technologies and Expression Analysis (LTEA) Assay for Peroxisomal acyl-coenzyme A oxidase 1 (ACOX1) gene using HepaRG (AID 2283467)
Outline: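 HepaRG, 48 h chemical exposure, 8-pt half-log series from 100 uM top, 0.5% DMSO vehicle, duplicates. Readout: ACOX1 mRNA by Fluidigm qRT-PCR, housekeeping-normalized; bidirectional fit vs DMSO baseline.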

[9] = read-out: Alkaline Phosphatase, Placental (ALPP) gene, ALPP (gene 250); assay: LTEA_HepaRG_ALPP: Life Technologies and Expression Analysis (LTEA) Assay for Alkaline Phosphatase, Placental (ALPP) gene using HepaRG (AID 2283468);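 as to AC50: differentiated human HepaRG liver cells in serum-free induction medium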
Outline: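 ALPP transcript level, measured by qRT-PCR and normalized to three housekeeping genes (ACTB, GAPDH, POLR2A), after 48 h dosing of differentiated HepaRG in serum-free induction medium. Top concentration 100 uM with half-log dilutions (8 points, 0.5% DMSO, duplicates); bidirectional fitting relative to DMSO.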

[10] = read-out: Bcl-2 (BAD) gene, BAD (gene 572); assay: LTEA_HepaRG_BAD: Life Technologies and Expression Analysis (LTEA) Assay for Bcl-2 (BAD) gene using HepaRG (AID 2283469)
Outline: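 HepaRG, 48 h exposure, 8-pt half-log curve from 100 uM in 0.5% DMSO, duplicates. Readout: TaqMan qRT-PCR for BAD mRNA, housekeeping-normalised (ACTB/GAPDH/POLR2A); gain or loss fitted against DMSO baseline.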

[11] = read-out: Bcl-2 (BAX) gene, BAX (gene 581); assay: LTEA_HepaRG_BAX: Life Technologies and Expression Analysis (LTEA) Assay for Bcl-2 (BAX) gene using HepaRG (AID 2283470)
Outline: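 qRT-PCR read-out of BAX mRNA, normalized to three housekeeping genes, after 48 h chemical exposure of human HepaRG cells in serum-free induction medium; eight-point half-log series, top 100 uM, 0.5% DMSO vehicle; bidirectional fit versus DMSO.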

[12] = read-out: Alpha-fetoprotein (AFP) gene, AFP (gene 174); assay: LTEA_HepaRG_AFP: Life Technologies and Expression Analysis (LTEA) Assay for Alpha-fetoprotein (AFP) gene using HepaRG (AID 2283472)
Outline: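 qRT-PCR (Fluidigm TaqMan) readout of AFP transcript, normalized to three housekeeping genes, fitted bidirectionally against 0.5% DMSO baseline. HepaRG cells received chemicals for 48 h in serum-free induction medium, top concentration 100 uM, half-log steps.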

BCL2L11 (gene 10018) = assay: LTEA_HepaRG_BCL2L11: Life Technologies and Expression Analysis (LTEA) Assay for Bcl-2 (BCL2L11) gene using HepaRG (AID 2283473)
Outline: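 BCL2L11 transcript levels are measured by Fluidigm qRT-PCR, normalized to three housekeeping genes. HepaRG cultures were plated 48 h, then treated 48 h with test chemical (top 100 uM, half-log, 0.5% DMSO vehicle); curves were fitted bidirectionally against DMSO.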

[13] = read-out: Apolipoprotein A-V (APOA5) gene, APOA5 (gene 116519); assay: LTEA_HepaRG_APOA5: Life Technologies and Expression Analysis (LTEA) Assay for Apolipoprotein A-V (APOA5) gene using HepaRG (AID 2283474)
Outline: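 APOA5 transcript levels were quantified by qRT-PCR, normalized to three housekeeping genes, after 48 h chemical treatment of HepaRG cells (8 points, 100 uM maximum, half-log steps, 0.5% DMSO). Curves fitted in both directions against vehicle.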

[14] = read-out: Apoptosis regulator Bcl-2 (Homo sapiens) (UniProt P10415); assay: LTEA_HepaRG_BCL2: Life Technologies and Expression Analysis (LTEA) Assay for Bcl-2 gene using HepaRG (AID 2283475)
Outline: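 qRT-PCR read-out (Fluidigm TaqMan) of BCL2 transcript, normalised to three housekeeping genes, after 48 h chemical exposure of HepaRG cells; 8-point half-log series, top 100 uM, 0.5% DMSO vehicle. Gain or loss of signal fitted relative to DMSO baseline.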

[15] = read-out: Bcl-2 (BID) gene, BID (gene 637); assay: LTEA_HepaRG_BID: Life Technologies and Expression Analysis (LTEA) Assay for Bcl-2 (BID) gene using HepaRG (AID 2283476)
Outline: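 HepaRG, 48 h exposure, 8-pt half-log series, top 100 uM, 0.5% DMSO vehicle, duplicates. Readout: BID mRNA by TaqMan qRT-PCR; housekeeping-normalized; bidirectional curve fit vs DMSO baseline.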

Caspase-3 (Homo sapiens) = Caspase-3 (Homo sapiens) (UniProt P42574); assay: LTEA_HepaRG_CASP3: Life Technologies and Expression Analysis (LTEA) Assay for cysteine-aspartic acid protease (CASP3) using HepaRG (AID 2283477)
Sequence of Caspase-3 (Homo sapiens) (P42574 whole entry, looked up): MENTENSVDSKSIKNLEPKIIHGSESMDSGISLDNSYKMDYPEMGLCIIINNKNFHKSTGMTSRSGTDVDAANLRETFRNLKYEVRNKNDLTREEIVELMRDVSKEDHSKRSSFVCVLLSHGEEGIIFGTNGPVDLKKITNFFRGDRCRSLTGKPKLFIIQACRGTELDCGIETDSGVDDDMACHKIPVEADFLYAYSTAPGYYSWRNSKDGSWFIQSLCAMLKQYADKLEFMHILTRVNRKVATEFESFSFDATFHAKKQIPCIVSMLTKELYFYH
Outline: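 Expression of CASP3 was quantified by TaqMan qRT-PCR against three housekeeping genes (ACTB, GAPDH, POLR2A), bidirectionally versus 0.5% DMSO. HepaRG cultures received compounds in duplicate, top 100 uM with half-log steps, for 48 h in serum-free induction medium.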

[16] = read-out: Cytochrome P450 (CYP24A1), CYP24A1 (gene 1591); assay: LTEA_HepaRG_CYP24A1: Life Technologies and Expression Analysis (LTEA) Assay for Cytochrome P450 (CYP24A1) using HepaRG (AID 2283478)
Outline: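 mRNA of CYP24A1 quantified by TaqMan qRT-PCR (ACTB/GAPDH/POLR2A normalization) after 48 h chemical exposure of HepaRG cells, top concentration 100 uM, half-log steps, 0.5% DMSO vehicle, duplicates. Curves fitted bidirectionally against DMSO baseline.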

Sequence of Apoptosis regulator Bcl-2 (Homo sapiens) (P10415 whole entry, looked up): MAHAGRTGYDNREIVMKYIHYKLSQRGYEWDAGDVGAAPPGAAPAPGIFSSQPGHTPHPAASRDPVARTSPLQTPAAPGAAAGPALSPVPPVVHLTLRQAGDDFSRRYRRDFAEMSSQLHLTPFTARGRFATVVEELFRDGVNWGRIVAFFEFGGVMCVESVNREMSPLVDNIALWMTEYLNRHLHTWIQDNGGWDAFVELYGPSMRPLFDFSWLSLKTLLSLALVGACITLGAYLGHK
Sequence of Broad substrate specificity ATP-binding cassette transporter ABCG2 (Homo sapiens) (Q9UNQ0 whole entry, looked up): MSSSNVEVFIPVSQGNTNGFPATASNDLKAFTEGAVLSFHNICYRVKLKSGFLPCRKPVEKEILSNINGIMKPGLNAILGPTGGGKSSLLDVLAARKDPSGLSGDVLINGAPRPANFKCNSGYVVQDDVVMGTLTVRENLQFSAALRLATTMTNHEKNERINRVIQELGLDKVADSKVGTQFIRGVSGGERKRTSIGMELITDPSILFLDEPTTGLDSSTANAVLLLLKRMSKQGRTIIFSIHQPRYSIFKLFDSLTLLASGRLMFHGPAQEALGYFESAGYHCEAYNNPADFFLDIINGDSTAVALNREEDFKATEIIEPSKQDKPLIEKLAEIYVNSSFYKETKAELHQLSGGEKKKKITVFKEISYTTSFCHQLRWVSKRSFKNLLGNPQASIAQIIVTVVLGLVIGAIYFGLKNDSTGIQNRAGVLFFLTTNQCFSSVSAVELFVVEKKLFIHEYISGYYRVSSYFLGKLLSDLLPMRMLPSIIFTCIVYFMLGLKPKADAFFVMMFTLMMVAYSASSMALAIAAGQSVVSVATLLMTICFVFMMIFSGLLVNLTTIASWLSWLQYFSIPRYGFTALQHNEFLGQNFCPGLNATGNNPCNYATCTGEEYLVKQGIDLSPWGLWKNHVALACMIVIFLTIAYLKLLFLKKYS

With `CC(Cc1ccc(OCC(=O)O)cc1)NCC(O)c1csc(C(F)(F)F)n1` (centres undefined) the outcome [1] was “inactive”, the outcome [2] was “inactive” and the outcome [3] was “inactive”. For the same compound, the outcome [4] was “inactive”, the outcome [5] was “inactive” and the outcome [6] was “inactive”. The outcome [7] was “inactive”, the outcome [8] was “inactive” and the AC50 [9] was 55.2 nM (active). For the same compound, the outcome [10] was “inactive”, the outcome [11] was “inactive” and the outcome [12] was “inactive”. The outcome (BCL2L11 (gene 10018)) was “inactive”, the outcome [13] was “inactive” and the AC50 [14] was 125 nM (active). The outcome [15] was “inactive”, the outcome (Caspase-3 (Homo sapiens)) was “inactive” and the AC50 [16] was 3.16 nM (active).
For `Nc1cc2c3c(c1)C(c1ccccc1)=N[C@@H](NC(=O)c1cccnc1)C(=O)N3CC2`, the AC50 [1] was 18500 nM (active), the outcome [2] was “inactive” and the outcome [3] was “inactive”. The outcome [4] was “inactive”, the outcome [5] was “inactive” and the outcome [6] was “inactive”. For the same compound, the outcome [7] was “inactive”, the outcome [8] was “inactive” and the outcome [9] was “inactive”. The outcome [10] was “inactive”, the outcome [11] was “inactive” and the outcome [12] was “inactive”. The outcome (BCL2L11 (gene 10018)) was “inactive”, the outcome [13] was “inactive” and the outcome [14] was “inactive”. The outcome [15] was “inactive”, the outcome (Caspase-3 (Homo sapiens)) was “inactive” and the outcome [16] was “inactive”.
In the case of `c1nc[nH]n1`, the outcome [1] is reported as “inactive”, the outcome [2] is reported as “inactive” and the outcome [3] is reported as “inactive”. The outcome [4] was “inactive”, the outcome [5] was “inactive” and the outcome [6] was “inactive”. The outcome [7] was “inactive”, the outcome [8] was “inactive” and the AC50 [9] was 109 nM (active). For the same compound, the AC50 [10] was 105 nM (active), the outcome [11] was “inactive” and the outcome [12] was “inactive”. The outcome (BCL2L11 (gene 10018)) was “inactive”, the AC50 [13] was 112 nM (active) and the outcome [14] was “inactive”. The AC50 [15] was 89.7 nM (active), the outcome (Caspase-3 (Homo sapiens)) was “inactive” and the AC50 [16] was 185 nM (active).
